Laboratory results: PubChem BioAssay AID624330 (Southern Research Specialized Biocontainment Screening …, 2012)
Out of some 340,000 compounds screened, about 2,100 (0.62%) were called active.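 How the source made its calls: active means first-screen hits whose inhibition reached a set limit at any dose in the follow-up dose series; inconclusive means inhibition above the set first-screen limit but never retested; inactive means the rest.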 The list is a sample of the results. Entries with a potency or affinity are not part of this list.

target: Rac GTPase-activating protein 1 (Homo sapiens) (UniProt Q9H0H5); experiment: MgcRacGAP GTPase-activating activity inhibitors, confirmation, biochemical, ADP Hunter fluorescence, primary and confirmatory (AID 624330); settings: MgcRacGAP-stimulated Rac1 GTP hydrolysis, at 30 µM, active compounds read high, GST-tagged Rac1 F28L mutant substrate;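 further: fluorescence reports GDP produced by GAP-driven GTP hydrolysis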
Sequence (Q9H0H5 whole entry, looked up): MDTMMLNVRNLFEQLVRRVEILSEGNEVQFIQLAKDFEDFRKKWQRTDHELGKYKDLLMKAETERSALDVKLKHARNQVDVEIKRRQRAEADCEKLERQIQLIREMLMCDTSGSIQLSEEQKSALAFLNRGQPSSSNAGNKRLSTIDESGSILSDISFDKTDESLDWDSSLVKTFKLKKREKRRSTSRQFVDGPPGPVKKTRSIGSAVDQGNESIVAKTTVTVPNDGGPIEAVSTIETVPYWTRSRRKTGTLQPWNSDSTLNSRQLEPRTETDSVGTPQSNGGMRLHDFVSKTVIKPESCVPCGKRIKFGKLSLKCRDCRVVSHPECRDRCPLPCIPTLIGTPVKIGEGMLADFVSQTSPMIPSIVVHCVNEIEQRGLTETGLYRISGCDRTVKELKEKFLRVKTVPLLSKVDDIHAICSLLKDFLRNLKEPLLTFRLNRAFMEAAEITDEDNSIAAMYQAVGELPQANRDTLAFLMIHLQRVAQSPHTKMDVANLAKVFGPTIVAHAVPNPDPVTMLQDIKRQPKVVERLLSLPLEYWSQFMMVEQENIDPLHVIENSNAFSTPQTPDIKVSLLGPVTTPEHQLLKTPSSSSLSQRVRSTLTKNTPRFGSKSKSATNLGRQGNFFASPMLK

inhibition, inactive:
O=C(NCc1ccc2c(c1)OCO2)C(=O)NCC1OCCN1S(=O)(=O)c1ccccc1 (stereo unspecified) 4.4%
Cc1cccc(OCC(=O)N2CCCc3ccccc32)c1 -0.63%
COc1ccc(CN(C)CCCn2cnc(C(=O)Nc3ccc(C)c(C)c3)n2)cc1OC 8.28%
O=C(c1ccco1)N1CCN(Cc2cccc3ccccc23)CC1 15.8%
CN1CCN(Cc2cccc(Oc3ccccc3)c2)CC1 4.23%
COc1cccc(CN2CCN(c3ncccn3)CC2)c1OC 2.75%
COc1ccccc1CN1CCN(C(=O)c2ccco2)CC1 -1.8%
COc1cc(CN2CCN(Cc3ccccc3C(F)(F)F)CC2)cc(OC)c1OC 5.51%
CCN1CCN(Cc2cccc(Oc3ccccc3)c2)CC1 22.4%
Cc1cc(Br)ccc1NC(=O)CCSc1ccccc1 2.79%
Cc1ccc(NC(=O)c2cc(N(C)C)ccc2[P+](=O)O)cc1 4.54%
Cc1ccc(C(=O)O)cc1N1CCCC1=O -7.73%
CCC(Sc1nc2n[nH]c(C)c2c(=N)n1-c1ccc(C)c(Cl)c1)C(=O)N1CCOCC1 (stereo unspecified) 8.01%
c1ccc2c(c1)CCN(C1CCCCC1)C2 26.9%
Oc1ccccc1CN1CCCC(N2CCc3ccccc3C2)C1 (stereo unspecified) 12.1%
COCCN(CCOC)C(=O)COC(=O)c1ccc(Cl)c(S(=O)(=O)N(C)c2ccccc2)c1 3.9%
O=S1(=O)N=C(SCCO)c2ccccc21 4.31%
CC1=C(SCc2ccccc2)C(=O)c2ccccc2C1=O -10.4%
Cc1ccc(OCCNC(=O)C(C)SCC(=O)Nc2ccc(F)cc2)cc1 (stereo unspecified) 1.75%
O=C1C=CC(=O)N1c1ccc(O)cc1 15.3%
O=C(O)c1ccc2c(c1)C(=O)N(c1ccc(Nc3ccccc3)cc1)C2=O 9.3%
O=C(c1ccc(Cl)c(Cl)c1)c1cc(-c2ccccn2)c(N2CCOCC2)s1 6.1%
COc1ccc(N2CCN(C(=O)c3cc(C4CC4)nn3-c3ccccc3)CC2)cc1 27.4%
O=C(c1ccc(Cl)c(S(=O)(=O)N2CCCCC2)c1)N1CCN(c2ccccc2)CC1 11.4%
O=C(c1ccc(Cl)c(S(=O)(=O)N2CCCC2)c1)N1CCN(c2ccc(F)cc2)CC1 6.75%
O=C(c1cc(C2CC2)nn1-c1ccccc1)N1CCN(c2ccccc2O)CC1 5.58%
COc1ccc(-c2cc(C(=O)N3CCN(c4ccccc4)CC3)c3ccccc3n2)cc1 -2.68%
O=C(c1ccccc1)N1CCN(c2ccccc2)CC1 5.43%
CC(=O)c1ccc(N2CCN(C(=O)c3ccc(C(=O)c4ccccc4)cc3)CC2)cc1 -1.4%
Cc1ccc(-c2cc(C(=O)N3CCN(c4ccccc4O)CC3)c3ccccc3n2)cc1 2.39%
CCOC(=O)c1c(C)[nH]c(C(=O)N/N=C/c2ccc(OC)c(OC)c2)c1C -4.46%
COc1ccc(NC(=O)c2cccc(NC3=NC4CS(=O)(=O)CC4S3)c2)cc1Cl (stereo unspecified) 10.8%
CCc1nnc(N/N=C\c2ccc(OC(C)=O)c(OC)c2)n1N 10.6%
CCC1(CC)C(=O)N(c2ccccc2)C(=N)N(c2ccccc2)C1=O -9.62%
N#Cc1cccc(NC(=O)CN2CCN(Cc3ccccc3)CC2)c1 10.1%
Cc1nc(N)c2c(Cc3cccc4ccccc34)nn(C(C)(C)C)c2n1 2.87%
COc1ccccc1CN(C)C(=O)c1sccc1-c1ccccc1 -0.12%
Cc1ccc(/C(N)=N/OC(=O)c2ccc3ccccc3c2)cc1 7.71%
O=C(NCCCN1CCOCC1)c1cc(-c2ccc(F)cc2)on1 5.56%
C/C(=N/NC(=O)CNC(=O)c1cccs1)c1ccc(Cl)cc1 5.28%
COc1cccc(C=Nc2ccc3c(c2)CCC3)c1O 6.65%
COc1ccc2c(c1)Cc1sc(NC(=O)c3ccccc3)nc1-2 15.1%
COc1ccc(N=Cc2c(O)ccc3ccccc23)cc1 14.5%
Oc1ccc2ccccc2c1/C=N/c1nc2c(s1)CCCC2 16%
COc1ccc2c(c1)CCc1sc(NC(=O)c3ccco3)nc1-2 9.86%
COc1cccc(C=Nc2cc(C)on2)c1O 10.4%
COc1ccc(Cl)cc1NC(=O)CN(C)C(=O)CCCNC(=O)c1ccc(Cl)cc1 -0.09%
CN(C)CCNC(=S)Nc1ccc(Cl)cc1 10.1%
CC(=O)c1ccc(OCc2cc(C(=O)N3CC[C@@H]4CCCC[C@H]4C3)no2)cc1 8.61%
COc1ccccc1NC(=O)CSc1nnc(-c2ccoc2C)n1CC1CCCO1 (stereo unspecified) 9.62%
CCCN(CCC)Cc1c(C(=O)N/N=C/c2ccoc2)nnn1-c1nonc1N 6.21%
S=C(NC1CCCCC1)N1CCN(C2CCCCC2)CC1 6.75%
O=C(CSc1nc(Cc2ccccc2)nc2ccccc12)Nc1nc2c(s1)CCCC2 18.2%
COc1ccc(N2CCN(C(=O)Cc3ccc(OC)c(OC)c3)CC2)cc1 21.6%
COc1cc(CNc2ccc(N3CCCC3)cc2)ccc1OCc1ccccc1 7.32%
COc1cc(CNc2ccc(N3CCN(C(C)=O)CC3)cc2)ccc1OCc1ccc(F)cc1 28.5%
COc1ccc(N2CCN(C(=O)NCc3ccc(OC)c(OC)c3)CC2)cc1 23.4%
O=C(COc1ccccc1)NCC(c1ccco1)N1CCN(c2ccccc2)CC1 (stereo unspecified) -2.01%
CCCCCC(=O)Nc1ccc(N2CCOCC2)c(S(=O)(=O)Nc2ccc(OC)cc2)c1 10.2%
CC(=O)Nc1c(-c2ccccc2)nc2ncccn12 16.1%
CCN(CC)C(=O)Cn1cc(C(=O)C(=O)N(C)C2CCN(C)CC2)c2ccccc21 0.15%
